PKA-R1A activ = PKA-R1A complex activation. PKA-R1A dissociation, Cy5-IP20 fluorescence polarization; scaled: DMSO 0%, 113 µM cGMP 100%. P00514+P68181. 340,000 tested, 0.083% active. activation, % at 11.4 µM. AID 504707;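 active = percent activation above the mean of all tested compounds plus 3 SD, cut at about 19% in these data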;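 note: higher means more PKAc released from R1A so a rise in polarization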
MsrA inhibitor = inhibitors of bovine MsrA; 360,000 tested, 0.75% active; inhibition, % at 15.5 µM; purified bovine MsrA, absorbance read-out;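 note: 0% = vehicle wells with enzyme and 100% = reference inhibitor wells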
MsrA act = activators of bovine methionine sulfoxide reductase A; 360,000 tested, 0.3% active; activation, % at 10.6 µM; AID 602163; purified bovine MsrA, absorbance read-out; in the data active = activation above about 7.5%;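 note: 0% = vehicle and 100% = reference activator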
PKA-R2B act = activators of human PKA-R2B complex | PKA-R2B holoenzyme dissociation, Cy5-IP20 fluorescence polarization; R2B truncated from residue 108, S112A mutant; 0% DMSO only, 100% 113 µM cGMP | 340,000 tested, 0.079% active | AID 504700 | activation, % at 11.4 µM;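 active = activation above a cutoff set at the mean over all compounds plus 3 SD, cut at about 18% in these data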;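 note: higher means more holoenzyme dissociation and a rise in polarization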
Target sequence (P31323 whole entry, looked up, other chains not shown, the tested form may be a part): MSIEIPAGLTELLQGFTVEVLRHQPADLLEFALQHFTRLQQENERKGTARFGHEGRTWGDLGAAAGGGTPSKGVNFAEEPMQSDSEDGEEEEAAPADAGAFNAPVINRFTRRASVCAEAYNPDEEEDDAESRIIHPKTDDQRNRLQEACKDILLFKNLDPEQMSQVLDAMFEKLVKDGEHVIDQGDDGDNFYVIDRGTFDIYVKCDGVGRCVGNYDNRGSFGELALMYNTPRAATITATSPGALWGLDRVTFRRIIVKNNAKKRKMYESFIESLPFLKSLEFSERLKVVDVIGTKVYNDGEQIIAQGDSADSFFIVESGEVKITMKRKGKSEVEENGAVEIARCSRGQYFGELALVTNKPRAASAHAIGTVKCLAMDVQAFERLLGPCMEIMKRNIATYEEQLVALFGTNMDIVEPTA
MsrA inh confirm = confirmation of bovine MsrA inhibitors. 2,300 tested, 41% active. shares compounds with MsrA inhibitor. inhibition, % at 15.5 µM. purified bovine MsrA, absorbance read-out;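 note: coupled to thioredoxin reductase with NADPH and selenocystamine and DMSO as substrate; 0% = vehicle only and 100% = full effect of reference inhibitor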
The depositor's hits bear a star; nt = not tested or not shown; ! = not confirmed by another sample. The list is not random: actives were taken first. Their share in the collection is about 1.1%. Cut-off read from the data, not from the text of the source, unless noted: active = inhibition above about 4.5%; inactive = the rest.

SMILES	PKA-R1A activ	MsrA inhibitor	MsrA act	PKA-R2B act	MsrA inh confirm
C[C@H]1CN(C(=O)OC(C)(C)C)CCN1c1ccc(N2CCS(=O)(=O)CC2)c(C#N)c1	nt	2	nt	nt	nt
Cc1nc2cc(-c3sccc3-n3cccc3)nn2c(C)c1C	5	8.2*	-11	0	7.1*
COc1ccc(/C=C(\C#N)C(=O)N2COCC2(C)C)cc1	1	5.1*	-2	14	3
CCCOc1ccc2[nH]c(C(=O)N/N=C/c3cc(OC)c(OC)c(OC)c3)cc2c1	-2	2	-4	-4	nt
O=C(N/N=C\C=C\c1ccc2c(c1)OCO2)c1cccnc1	-4	8.0*	-15	-16	5.7*
NC1=C(c2ccc([N+](=O)[O-])cc2)C(=O)CO1	-9	4	-7	-17	nt
CN(C)c1ccc(C=Nc2ccc(N(C)C)cc2)cc1	-113	7.2*	1	-109	4.8*
CC(=O)c1cnc(Nc2cccc(Cl)c2Cl)s1	-11	4.8*	3	-11	2
Nc1nc2ncccc2cc1C(=O)NC1CC1	nt	2	nt	nt	nt
COC(=O)[C@]12C[C@H](CC(=O)NCc3ccccc3)C(=O)N(CCC3=CCCCC3)C1=C[C@H](COCc1ccccc1)O[C@@H]2C	nt	1	nt	nt	nt
O=C(COC(=O)c1ccc(Cl)cc1O)NCCN1C(=O)CSC1=O	-4	3	-9	-6	nt
Cc1snc(S(=O)(=O)/C(C#N)=N\Nc2ccccc2)c1C#N	-9	3	-1	-8	nt
CCCCc1n[nH]c2c1/C(=N/OCC)CC(C)(C)C2	nt	19*	-2	nt	13*
O=[N+]([O-])c1ccc(Nc2ccccc2)c2nonc12	7	5.8*	4	2	4
C[C@H](c1ccccc1)N1C[C@@H](COCc2ccccc2)Oc2cccc(Oc3ccccc3)c2S1(=O)=O	nt	1	nt	nt	nt
O=C1CCCc2nc(N3CCCCC3)sc21	-4	5.8*	-3	-8	5.2*
Cc1cc(=O)[nH]c(N/N=C/C=C/c2ccccc2)n1	1	11*	-8	-5	4
CCc1ccc(C(=O)CCC(=O)Nc2cccc(S(=O)(=O)N3CCCCC3)c2)cc1	-7	1	-7	-13	nt
CCCC(C(=O)Nc1nccs1)c1ccccc1 (centres undefined)	-11	21*	-3	-5	0
CCCCCCCCN1C(=O)[C@@H](CC(=O)NCCCOC)C[C@@]2(C(=O)OC)C1=C[C@H](C1CCCC1)O[C@@H]2C	nt	0	nt	nt	nt
CC(C)CN=CC1=C(O)c2ccccc2C1=O	-5	4	-5	-6	nt
O=C(/C=C/c1cccs1)Nc1scc(-c2ccccc2)c1C(=O)O	6	11*	-9	8	5.6*
CCOC(=O)C1=C(COC(=O)c2sccc2C)NC(=O)NC1C (centres undefined)	3	0	-3	-5	nt
Cc1ccc(S(=O)(=O)N2CCCc3nc(-c4ccc(Br)cc4)ccc32)cc1	nt	0	nt	nt	nt
CC(OC(=O)CCc1ccccc1)C(=O)Nc1ccc(Cl)cn1 (centres undefined)	-11	-2	3	-9	nt
SMILES	PKA-R1A activ	MsrA inhibitor	MsrA act	PKA-R2B act	MsrA inh confirm
O=C1C(C=NCCCN2CCCC2=O)=C(O)c2ccccc21	5	5.2*	-2	3	3
Cc1ccc(-c2ccc(/C=N/N=C3/NC(=O)C(CC(=O)O)S3)o2)c([N+](=O)[O-])c1 (centres undefined)	-1	5.9*	-6	-11	6.8*
CCOC(=O)CN1N=C(c2ccc(C)cc2)CCC1=O	8	-1	-3	-8	nt
O=C(NC(=S)NCCCN1CCOCC1)c1ccco1	-8	5.8*	-2	-10	3
Cc1ccsc1C(=O)N1CCN(c2ncc(C(F)(F)F)cc2Cl)CC1	7	0	-1	3	nt
COCC(=O)NCC1CCN(C(=O)C(=O)c2cccs2)CC1	nt	0	nt	nt	nt
Cc1cc(=O)[nH]c(NN=Cc2c(Cl)cccc2Cl)n1	4	1	5	-2	nt
Cc1cc(OC(C)C)c2c(-c3ccccc3)cc(=O)oc2c1	-12	26*	-6	-13	22*
COc1ccc(NC(=O)/C=C2\SC(=O)NC2=O)cc1	6	4.8*	-5	5	3
CC(=O)C(Sc1ncnc2c1nnn2-c1ccc(F)cc1)C(=O)N(C)C (centres undefined)	nt	5.7*	nt	nt	3
Cc1cc2nc(-c3ccc(SCC(=O)Nc4ccc(S(=O)(=O)N5CCCC5)cc4)nc3)[nH]c2cc1C	4	5.0*	-8	8	3
COc1ccc(Nc2nc(C)c(C(C)=O)s2)cc1	nt	5.4*	-5	nt	3
O=C(CCCCCn1c(=S)[nH]c2cc3c(cc2c1=O)OCO3)N1CCN(Cc2ccccc2)CC1	-5	0	-1	-8	nt
C/C=C/C=C/C(=O)c1cc(C)c(OC(=O)CNC(=O)OC(C)(C)C)c(C)c1O	nt	0	nt	nt	nt
O=C(NNC(=O)c1cc2cc3ccccc3nc2s1)c1ccc(F)cc1	-5	1	-11	-3	nt
CCOC(=O)c1c(NC(=O)c2cccc([N+](=O)[O-])c2C(=O)O)sc2c1CCCC2	-4	2	-3	3	nt
Cc1cc2nc(-c3ccc[nH]c3=O)n(Cc3ccc(F)cc3)c2cc1C	-15	2	-6	-7	nt
N#C/C(=C(/O)c1ccco1)c1nc2ccccc2s1	2	4.8*!	-14	-5	4.6*
O=C(CSC1=NCCS1)N1CCCCCC1	-4	1	4	6	nt
N#C/C(=C(/O)c1cc2ccccc2o1)c1nc2ccccc2s1	3	0	-2	4	nt
O=C1C(C=NCCCn2ccnc2)=C(O)c2ccccc21	-8	4.7*	-9	8	2
Cn1cc([N+](=O)[O-])c(C(=O)NC2CCCC2)n1	2	-1	1	-2	nt
CN(C)c1ccc(/C=C(\NC(=O)c2ccccc2)C(=O)N/N=C/c2ccc(C(=O)O)cc2)cc1	-1	5.7*	-4	7	5.4*
Oc1ccccc1/C=N/n1c(COc2ccccc2)n[nH]c1=S	0	0	0	-11	nt
CCc1ccc[n+](-c2[nH]c(=O)sc2/C=N/NC([S-])=Nc2ccccc2)c1	-1	6.5*	-5	5	1
SMILES	PKA-R1A activ	MsrA inhibitor	MsrA act	PKA-R2B act	MsrA inh confirm
COc1cc(OC)c(OC)cc1/C=N/NC(=O)c1ccc(=O)n(C)c1	-7	10*	-9	3	9.2*
Oc1ccccc1C1=Nc2ccccc2N=C(c2ccco2)C1	1	4.7*	-4	-11	2
CNc1cncc(-c2cc(OC)c(OC)c(OC)c2)n1	nt	2	-4	nt	nt
CC(C)CCC1(CCNC(C)c2cccs2)CCOC(C)(C)C1 (centres undefined)	4	1	-2	2	nt
Nc1cc(=O)[nH]c(SCC(=O)Nc2ccc3c(c2)CCC3)n1	-8	0	-1	5	nt
COc1ccc(CCNC(=O)C2CCN(S(=O)(=O)c3ccc(-n4cnnn4)cc3)CC2)cc1OC	-7	56*	-2	6	-1
COc1ccc(/C=N/N2C(=O)C3C4C=CC(C4)C3C2=O)cc1[N+](=O)[O-] (centres undefined)	-9	8.4*	-11	-11	8.2*

From PubChem
